ALDH1A1 inh: qHTS Assay for Inhibitors of Aldehyde Dehydrogenase 1 (ALDH1A1); Purified ALDH1A1, NADH fluorescence, propionaldehyde substrate; Potency, µM (doses to about 75.3 µM), for inactives: top-dose activity, negative = inhibition, actives largely listed as inhibitors; hit rate 7.3% among 220,000; AID 1030, 2008; active means well fitted inhibition curve with a large enough effect, not every such curve was filed as active; inconclusive means small, poorly fitted or top-dose-only effect, or another doubt; inactive means no such curve, though single readings can be large or run the other way;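 further: plate controls were no enzyme wells and a reference inhibitor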
Tau fibril FP: qHTS for Inhibitors of Tau Fibril Formation, Fluorescence Polarization; AID 1468, 2008; K18 P301L tau heparin fibrillization, Alexa594 FP, 6 h; Potency, µM (titrated, usually from 57.7 µM), inactives show top-dose activity, negative = inhibition, most hits filed as inhibitors; hit rate 0.39% among 280,000; further: nearly all actives have a fitted effect of over 55% in size
Target sequence (P10636 561-689 P618L limits assumed): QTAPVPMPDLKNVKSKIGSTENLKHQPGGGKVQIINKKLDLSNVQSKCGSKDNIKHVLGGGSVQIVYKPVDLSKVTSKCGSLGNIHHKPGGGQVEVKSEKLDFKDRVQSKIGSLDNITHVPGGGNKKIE
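Recombinant K18 P301L […], labeled with Alexa 594 at 0.24 uM over 15 uM unlabeled; heparin inducer 20 uM final; 37 C, 6 hr; FP endpoint.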
Tau fibril ThT: qHTS for Inhibitors of Tau Fibril Formation, Thioflavin T Binding; AID 1460, 2008; hit rate 2.1% among 270,000; Microtubule-associated protein tau (Homo sapiens), P10636; recombinant tau K18 P301L, heparin-induced fibrillization, ThT fluorescence; Potency, µM (top dose mostly 57.4 µM), for the others: at the top dose activity, negative = inhibition, most hits filed as inhibitors; further: nearly all actives have a fitted effect of over 55% in size
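Recombinant human tau K18 fragment […] carrying P301L, 15 uM unlabeled plus 0.24 uM Alexa 594-labeled, was fibrillized with 20 uM heparin in 100 mM sodium acetate pH 7 for 6 hr at 37 C; 30 uM ThT fluorescence read after 1 hr.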
Tau fluor cs: Counterscreen qHTS for Inhibitors of Tau Fibril Formation, Fluorescence Polarization. tau K18 P301L Alexa594 fluorescence, heparin fibrillization. Potency, µM (series often up to 57.7 µM), inactives show at the top dose activity change, negative = decrease. hit rate 0.93% among 280,000; further: nearly all actives have a fitted effect of over 55% in size
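Human tau K18 P301L (15 uM unlabeled, 0.24 uM Alexa 594-labeled) in 100 mM sodium acetate pH 7 with 20 uM heparin, 6 hr at 37 C. ThT 30 uM added, 1 hr ambient; Alexa 594 FP and total fluorescence read at 555/632 nm.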
HPGD block: qHTS Assay for Inhibitors of HPGD (15-Hydroxyprostaglandin Dehydrogenase) | 15-hydroxyprostaglandin dehydrogenase [NAD(+)] (Homo sapiens), P15428 | purified HPGD, NADH fluorescence kinetic, PGE2 substrate | Potency, µM, for the others: at the top dose activity change, negative = inhibition, most hits filed as inhibitors | hit rate 4.3% among 150,000; active means well fitted inhibition curve with a large enough effect, not every such curve was filed as active; inconclusive means small, poorly fitted or top-dose-only effect, or another doubt; inactive means no such curve, though single readings can be large or run the other way
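NADH formation kinetics: reaction with 30 uM PGE2 and 1 mM NAD+ (final), 20 nM enzyme, Tris-HCl pH 8 with Tween 20, after 15 min compound preincubation at room temperature. Fluorescence change, last versus first of five reads.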
JMJD2E inh: qHTS Assay for Inhibitors of Human Jumonji Domain Containing 2E (JMJD2E); JMJD2E catalytic domain, FDH-coupled NADH fluorescence (FDH is formaldehyde dehydrogenase); hit rate 1.6% among 230,000; Potency, µM (highest dose often 57.1 µM), inactives show at the top dose activity change, negative = inhibition, usual class: inhibitors; active means well fitted inhibition curve with a large enough effect, not every such curve was filed as active; inconclusive means small, poorly fitted or top-dose-only effect, or another doubt; inactive means no such curve, though single readings can be large or run the other way;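 further: 0% = wells with enzyme and -100% = buffer wells without enzyme; nearly all actives have a fitted effect of over 50% in size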
Target sequence (B2RXH2 1-337 limits assumed): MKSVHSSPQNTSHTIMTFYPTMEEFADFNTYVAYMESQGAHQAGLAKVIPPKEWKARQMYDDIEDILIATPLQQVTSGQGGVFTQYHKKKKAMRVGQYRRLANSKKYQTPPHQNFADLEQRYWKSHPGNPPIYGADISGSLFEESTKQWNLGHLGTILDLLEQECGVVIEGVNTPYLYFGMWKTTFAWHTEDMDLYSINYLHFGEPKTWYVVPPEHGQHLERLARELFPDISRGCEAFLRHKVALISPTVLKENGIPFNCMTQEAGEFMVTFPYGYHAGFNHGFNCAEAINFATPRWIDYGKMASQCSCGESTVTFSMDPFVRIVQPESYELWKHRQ
* hit, by the source's call; u = inconclusive; x = no result shown; [ ] = another dose, or the depositor's remark. A selection: hits, their analogues and other compounds. The true share with any hit is near 9.9%. Unless noted, the call rests on the fitted dose curve; in most records, active means well fitted curve in the direction sought with a large enough effect; inconclusive means small, poorly fitted or top-dose-only effect, or another doubt; inactive means no such curve, though single readings can be large; an effect the other way counts as inactive or inconclusive. Unless noted, on the % scale 0 is the no-effect control and ±100 the full control effect; potency means the concentration at half of the fitted maximal effect.

SMILES	ALDH1A1 inh	Tau fibril FP	Tau fibril ThT	Tau fluor cs	HPGD block	JMJD2E inh
CCn1cc(C(=O)NCc2ccccc2OC)c(=O)c2cc(S(=O)(=O)N(C)C)ccc21	3.16µM*	-2.4%	3.6%	-9.3%	-20.1%	-6.3%
O=c1[nH]c2c(s1)C(c1ccccc1)C1C3CCC(C3)C1S2 (stereo unspecified)	20µM*	-16.1%	u	-21.6%	u	1.1%
CC1C/C(=C/c2cccn2C)C(=O)/C(=C/c2cccn2C)C1 (stereo unspecified)	3.55µM*	-14.5%	u	u	-22.8%	u
NC1CONC1=O (stereo unspecified)	4.8%	-4.6%	-5.0%	-5.6%	-8.1%	-2.5%
Nc1nc(N)c(S(=O)(=O)c2ccccc2)c(Nc2ccccc2)n1	x	u	8.8%	-26.0%	x	x
CS(=O)(=O)N(Cc1ccc(F)cc1)Cc1nc2ccccc2c(=O)[nH]1	25.1µM*	-4.8%	-4.7%	-2.9%	-0.6%	9.7%
Cc1c(NC(=O)Nc2ccc(Br)cc2F)sc2nc3n(c(=O)c12)CCC(C)CC3 (stereo unspecified)	x	8.4%	2.0%	-24.1%	x	x
Nc1c(C(=O)NCC2CCCO2)sc2nc3c(c(-c4ccco4)c12)CC/C3=C\c1ccco1 (stereo unspecified)	u	u	15.8µM*	u	20µM*	7.08µM*
COc1cccc(-n2c(C)nn(CCOc3ccccc3)c2=O)c1	2.8%	-6.2%	-9.1%	-7.4%	x	6.0%
CNS(=O)(=O)c1cn(CC(=O)N2CCN(c3ccccc3F)CC2)cc1S(=O)(=O)NC	x	0.2%	15.8%	8.8%	x	x
CN(CCc1ccccn1)C(=O)CCC1CCCN(C(=O)c2n[nH]c3c2CCCC3)C1 (stereo unspecified)	-0.5%	3.1%	-8.6%	4.6%	x	2.0%
COC(=O)c1ccc(N2CCOCC2)c(NC(=O)Nc2cccc(OC)c2)c1	25.1µM*	-4.3%	-3.1%	-25.6%	u	-7.2%
O=C(Nc1ccc2nc(-c3ccco3)[nH]c2c1)c1cccs1	7.08µM*	11.3%	u	u	u	-2.0%
COC(=O)c1cc2ccc(OC)c(OC)c2c(=O)s1	2.4%	-0.4%	u	-4.4%	-14.6%	u
O=C(C(c1ccccc1)c1ccccc1)N1CC[C@@]2(O)CCCC[C@H]2C1	x	-7.0%	-2.9%	-3.4%	x	-0.9%
CCOc1ccc(/C=N/NC(=S)NC2CC3CC2C2C=CCC32)cc1 (stereo unspecified)	8.0%	-5.0%	-1.7%	-18.4%	x	6.9%
C/C(=N\NC(=O)c1ccccc1F)c1ccc2c(c1)Nc1ccccc1S2	0.0%	u	2µM*	3.55µM*[quencher]	-12.3%	-4.6%
CC(NC(=O)CNC(=O)C(Cc1ccccc1)NC(=O)OCc1ccccc1)C(N)=O (stereo unspecified)	-5.6%	3.2%	3.6%	4.7%	x	-3.6%
CC(=O)Nc1cc(NC(C)=O)ncn1	7.5%	-2.4%	-8.3%	-13.5%	x	9.3%
O=C(CCCN1C(=O)/C(=C/c2ccccc2Cl)SC1=S)Nc1ccccn1	-1.8%	1.6%	16.0%	10.3%	15.8µM*	1.5%
COc1ccc(-c2n[nH]c(=S)n2-c2cc(OC)ccc2OC)cc1	x	-4.5%	-1.9%	-0.1%	x	-7.5%
O=C1N2CCCc3cccc(c32)C12Nc1ccccc1S2 (stereo unspecified)	14.1µM*	-0.9%	-5.5%	-9.1%	-16.6%	2.9%
C[C@H](N)CCCP(=O)(O)O	u	-2.5%	2.0%	-0.5%	x	x
O=C(CCl)NC(Cc1ccccc1)c1ccccc1 (stereo unspecified)	1.41µM*	-1.9%	-5.3%	2.9%	x	-3.0%
COc1ccc(-c2csc(NC(=O)C3CCCO3)n2)cc1 (stereo unspecified)	22.4µM*	-1.6%	-11.7%	-13.3%	u	-0.8%

Assay outcomes: PubChem BioAssay, National Center for Advancing Translational Sciences (NCATS)
